This note sets out measurements from PubChem BioAssay.

By inhibition is commonly meant the drop in the measured response relative to a control, in per cent.

The nature of assay [1]: antimalarial activity against Dd2 strain (AID 2302;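 active = growth inhibition above 50% at the single 2 µM test dose, taken to imply half-maximal potency below 2 µM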;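 note: 0% = DMSO untreated growth and 100% = chloroquine plus artemisinin killed control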). Conditions: P. falciparum Dd2 in RBCs, LDH growth readout, 72 h; at 2 µM; active compounds read high.
Assay [2] can be described thus: HepG2 cytotoxicity, primary screen, cytotoxicity control for P. falciparum antimalarial project, cell-based, ATP luminescence (AID 2303;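 active = inhibition above 50%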;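 note: 0% = DMSO wells and 100% = digitonin-killed cells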). Conditions: HepG2 viability, 24-48 h, at 10 µM, active compounds read high.
Assay [3] has as its target L-lactate dehydrogenase (Plasmodium falciparum (isolate CDC / Honduras)) (UniProt Q27743). As to the kind of experiment: PfLDH activity inhibition – cell lysate, 3D7 strain, counter-screen for P. falciparum growth inhibition project (AID 2304).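 Note: 0% = vehicle and 100% = reference inhibitor.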 As to conditions: P. falciparum 3D7 crude extract, LDH APAD/NBT absorbance; at 2 µM; active compounds read high.
Assay [4] is described as follows: inhibition of 3D7 malaria parasite growth – strain 3D7 (AID 2306).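 Note: 0% = DMSO wells and 100% = chloroquine plus artemisinin control wells.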 Conditions: P. falciparum 3D7 erythrocytic growth, LDH absorbance, 72 h; at 2 µM; active compounds read high.
Assay [5] concerns the target Calcium-dependent protein kinase 1 (Plasmodium falciparum (isolate 3D7)) (UniProt P62344). The assay can be described thus: PfCDPK1 kinase inhibitors, biochemical, TCAMS library (AID 1159585; cut-off not given, nearly all actives have IC50 up to about 0.98 µM;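 note: inhibitors leave more ATP so luminescence rises with inhibition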). As to conditions: recombinant PfCDPK1, Kinase-Glo ATP depletion luminescence. On the technique in general: In Kinase-Glo more light means more ATP remaining.
In assay [6] the target is Plasmodium falciparum protein kinase 6 (PK6, PF3D7_1337100) (UniProt Q8IDW1). The assay can be described thus: PfPK6 kinase inhibitors, biochemical, TCAMS library (AID 1159586). As to conditions: recombinant PfPK6, Kinase-Glo ATP depletion luminescence.
Sequence of Plasmodium falciparum protein kinase 6 (PK6, PF3D7_1337100) (Q8IDW1 1-305): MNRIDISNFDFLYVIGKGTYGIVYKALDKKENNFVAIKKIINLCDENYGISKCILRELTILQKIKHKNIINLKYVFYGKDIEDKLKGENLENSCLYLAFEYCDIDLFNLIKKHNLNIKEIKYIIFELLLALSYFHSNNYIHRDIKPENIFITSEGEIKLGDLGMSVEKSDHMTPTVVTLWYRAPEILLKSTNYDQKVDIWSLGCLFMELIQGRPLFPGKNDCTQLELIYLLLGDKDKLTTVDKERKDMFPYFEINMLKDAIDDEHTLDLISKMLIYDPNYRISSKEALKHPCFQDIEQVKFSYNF
The target in assay [7] is Protein kinase 7 (PK7), Plasmodium falciparum 3D7 (PF3D7_0213400) (UniProt Q7YTF7). The assay can be described thus: inhibition of Plasmodium PK7 catalytic activity – biochemical, TCAMS antimalarial set, Kinase-Glo luminescence (AID 1159587). Conditions: recombinant PfPK7, Kinase-Glo ATP depletion luminescence.
Sequence of Protein kinase 7 (PK7), Plasmodium falciparum 3D7 (PF3D7_0213400) (Q7YTF7 1-343): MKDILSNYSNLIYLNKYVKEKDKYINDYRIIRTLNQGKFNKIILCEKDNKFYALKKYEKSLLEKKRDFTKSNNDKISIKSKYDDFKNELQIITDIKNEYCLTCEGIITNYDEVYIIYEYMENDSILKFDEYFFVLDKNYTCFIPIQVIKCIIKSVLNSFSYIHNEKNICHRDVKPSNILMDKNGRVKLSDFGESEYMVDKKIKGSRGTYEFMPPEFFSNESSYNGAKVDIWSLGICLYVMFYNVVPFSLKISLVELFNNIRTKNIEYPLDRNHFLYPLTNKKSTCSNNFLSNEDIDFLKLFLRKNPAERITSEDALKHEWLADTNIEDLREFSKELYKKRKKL
For assay [8], the target named is Calcium-dependent protein kinase 4 (Plasmodium falciparum (isolate 3D7)) (UniProt Q8IBS5). As to the kind of experiment: PfCDPK4 kinase inhibitors, biochemical, TCAMS library (AID 1159588; cut-off not given, nearly all actives have IC50 up to about 0.91 µM). As to conditions: recombinant PfCDPK4, Kinase-Glo ATP depletion luminescence.
Sequence of Calcium-dependent protein kinase 4 (Plasmodium falciparum (isolate 3D7)) (Q8IBS5 whole entry, looked up): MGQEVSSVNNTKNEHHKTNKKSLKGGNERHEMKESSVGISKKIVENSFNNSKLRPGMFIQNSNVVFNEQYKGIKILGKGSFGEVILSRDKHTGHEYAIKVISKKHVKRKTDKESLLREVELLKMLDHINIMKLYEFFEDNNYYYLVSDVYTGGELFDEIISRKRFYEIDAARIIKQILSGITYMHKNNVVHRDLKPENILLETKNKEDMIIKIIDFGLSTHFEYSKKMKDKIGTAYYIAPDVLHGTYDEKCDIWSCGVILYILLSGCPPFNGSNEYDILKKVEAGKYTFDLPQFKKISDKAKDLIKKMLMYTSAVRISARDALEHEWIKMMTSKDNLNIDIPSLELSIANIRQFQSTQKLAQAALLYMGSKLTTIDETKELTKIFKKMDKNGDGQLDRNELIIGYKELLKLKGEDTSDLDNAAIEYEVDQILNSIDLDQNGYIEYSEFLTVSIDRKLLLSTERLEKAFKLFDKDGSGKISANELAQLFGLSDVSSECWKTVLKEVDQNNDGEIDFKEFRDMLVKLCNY

Unmarked numbers belong to inactive results. For some assays here: Measured potencies and affinities stand elsewhere. Calls of active or inactive are those of the source. Unless noted, the rule behind the calls is not given here.

Sequence of L-lactate dehydrogenase (Plasmodium falciparum (isolate CDC / Honduras)) (Q27743 whole entry, looked up): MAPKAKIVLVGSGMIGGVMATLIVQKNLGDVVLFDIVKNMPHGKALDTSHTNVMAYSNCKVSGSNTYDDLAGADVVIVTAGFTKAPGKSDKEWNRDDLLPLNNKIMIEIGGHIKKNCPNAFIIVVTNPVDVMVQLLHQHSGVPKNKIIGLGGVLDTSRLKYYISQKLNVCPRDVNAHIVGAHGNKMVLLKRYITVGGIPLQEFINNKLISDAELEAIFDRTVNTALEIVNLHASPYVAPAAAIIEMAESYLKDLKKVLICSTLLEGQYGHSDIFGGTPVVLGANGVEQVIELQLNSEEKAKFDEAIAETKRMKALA
Sequence of Calcium-dependent protein kinase 1 (Plasmodium falciparum (isolate 3D7)) (P62344 whole entry, looked up): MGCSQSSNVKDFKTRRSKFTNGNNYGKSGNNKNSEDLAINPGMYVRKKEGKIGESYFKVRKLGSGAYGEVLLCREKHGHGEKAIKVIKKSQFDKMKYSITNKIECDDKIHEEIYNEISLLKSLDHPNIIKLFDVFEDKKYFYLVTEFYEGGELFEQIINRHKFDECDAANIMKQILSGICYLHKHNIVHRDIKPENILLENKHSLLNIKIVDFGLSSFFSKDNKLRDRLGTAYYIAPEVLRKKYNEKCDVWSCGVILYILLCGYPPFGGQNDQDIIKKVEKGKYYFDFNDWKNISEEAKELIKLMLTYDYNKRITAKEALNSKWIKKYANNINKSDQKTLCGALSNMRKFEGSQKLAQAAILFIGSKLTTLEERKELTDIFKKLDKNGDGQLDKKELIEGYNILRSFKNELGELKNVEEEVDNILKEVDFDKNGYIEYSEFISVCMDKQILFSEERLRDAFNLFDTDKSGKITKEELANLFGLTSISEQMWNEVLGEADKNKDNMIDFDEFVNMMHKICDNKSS

With `O=C(Nc1ccc(C(=O)OC[C@@H]2CCCN3CCCC[C@H]23)cc1)c1ccc([N+](=O)[O-])cc1`, the growth inhibition is 25% in assay [1] and 95% (active) in assay [4]. Also, the inhibition was 5% in assay [2] and 2% in assay [3]. Also, the outcome in assay [5], in assay [6], in assay [7] and in assay [8] was inactive.
Take `CCOC(=O)c1ccc2nc(-c3ccc(C(=O)NCc4ccc(C(C)(C)C)cc4)cc3)[nH]c2c1`: the growth inhibition was 34% in assay [1] and 94% (active) in assay [4]. Also, the inhibition was -9% in assay [2] and -3% in assay [3]. Besides, the result in assay [5], in assay [6], in assay [7] and in assay [8] was inactive.
`CN(C)CCNC(=O)c1ccc(-c2ccc3c(Nc4ccccc4)c(C(N)=O)cnc3c2)cc1`: the growth inhibition in assay [1] was 68% (active); in assay [4], 99% (active). Moreover, the inhibition was 9% in assay [2] and 6% in assay [3]. Also, the result in assay [5], in assay [6], in assay [7] and in assay [8] was inactive.
For `COc1ccc(-c2ccc(NC(=O)c3ccc(C#N)cc3)cc2)cc1CNC(C)C`, the growth inhibition in assay [1] was 38%; in assay [4], 100% (active). For the same compound, the inhibition in assay [2] was 19%; in assay [3] it was -3%. Further, the outcome in assay [5], in assay [6], in assay [7] and in assay [8] was inactive.
`Cc1c(S(=O)(=O)Nc2ccc3nccc(N4CCN[C@H](C)C4)c3c2)sc2ccc(Cl)cc12`: the values for the growth inhibition in assay [1] and in assay [4] were 0% and 96% (active), respectively. The figures for the inhibition in assay [2] and in assay [3] were 16% and -3%, respectively. The result in assay [5], in assay [6], in assay [7] and in assay [8] was inactive.
As to `CCOC(=O)c1cnc2c(OC)cc(OC)c(Cl)c2c1Nc1cccc(C)c1C`, the growth inhibition in assay [1] was 99% (active); in assay [4], 102% (active). The figures for the inhibition in assay [2] and in assay [3] were 5% and 0%, respectively. Moreover, the outcome in assay [5], in assay [6], in assay [7] and in assay [8] was inactive.
On to `COc1ccc(NC(=O)c2ccc(-c3nc(-c4cccc(C(F)(F)F)c4)cs3)cc2)cc1N1CCN(C)CC1`, for which the growth inhibition in assay [1] was 59% (active); in assay [4], 98% (active). The inhibition was 29% in assay [2] and 6% in assay [3]. Further, the outcome in assay [5], in assay [6], in assay [7] and in assay [8] was inactive.
With `CCCN(CCC)CCCCC(C)Nc1c2ccc(Cl)cc2nc2ccc(OC)cc12` (configuration not stated), the growth inhibition in assay [1] is 100% (active); in assay [4], 102% (active). Moreover, the inhibition in assay [2] was 42%; in assay [3], -2%. Also, the result in assay [5], in assay [6], in assay [7] and in assay [8] was inactive.
For the compound `Clc1ccccc1OCc1ccccn1`, the growth inhibition in assay [1] is 2%; in assay [4] it was 85% (active). Also, the inhibition is 2% in assay [2] and -3% in assay [3]. Further, the result in assay [5], in assay [6], in assay [7] and in assay [8] was inactive.
On to `CCOc1ccc2c(NN=Cc3ccccn3)cc(C)nc2c1`, for which the values for the growth inhibition in assay [1] and in assay [4] were 1% and 98% (active), respectively. Also, the results for the inhibition in assay [2] and in assay [3] were 19% and -3%, respectively. Further, the outcome in assay [5], in assay [6], in assay [7] and in assay [8] was inactive.
`CCOC(=O)/C(=N\OC(C)(C)C(=O)NCc1ccc(O)c(O)c1)c1csc(NC(c2ccccc2)(c2ccccc2)c2ccccc2)n1`: the figures for the growth inhibition in assay [1] and in assay [4] were 99% (active) and 100% (active), respectively. The results for the inhibition in assay [2] and in assay [3] were 13% and -3%, respectively. Also, the outcome in assay [5], in assay [6], in assay [7] and in assay [8] was inactive.
Turning to `CCCCNCc1ccc(-c2nc(CN(CCCn3ccnc3)C(=O)N[C@@H]3C[C@H]3c3ccccc3)cs2)cc1`, the growth inhibition in assay [1] was 34%; in assay [4], 100% (active). Further, the values for the inhibition in assay [2] and in assay [3] were 21% and 3%, respectively. Further, the result in assay [5], in assay [6], in assay [7] and in assay [8] was inactive.
Take `O=C(NC1CCCCN(Cc2ccccc2O)C1)c1cccc(Cl)c1` (configuration not stated): the growth inhibition is 30% in assay [1] and 86% (active) in assay [4]. Further, the inhibition in assay [2] is 15%; in assay [3], -4%. In addition, the outcome in assay [5], in assay [6], in assay [7] and in assay [8] was inactive.
As to `COc1ccc(CNC(=O)Nc2cc3cc(-c4ccc(CN(C)C)cc4)ccc3n3c(C)nnc23)cc1`, the growth inhibition was 80% (active) in assay [1] and 93% (active) in assay [4]. For the same compound, the results for the inhibition in assay [2] and in assay [3] were 99% (active) and -4%, respectively. Besides, the outcome in assay [5], in assay [6], in assay [7] and in assay [8] was inactive.
As for `O=C(Nc1ccc(Br)cc1)c1cc(Br)ccc1NS(=O)(=O)c1ccc(C(F)(F)F)cc1`, the values for the growth inhibition in assay [1] and in assay [4] were 56% (active) and 100% (active), respectively. Besides, the inhibition in assay [2] is 53% (active); in assay [3], 2%. In addition, the result in assay [5], in assay [6], in assay [7] and in assay [8] was inactive.
As for `CC1(C)CNCc2cc(NC(=O)/C=C/c3ccc(Cl)cc3)ccc21`, the growth inhibition in assay [1] was 26%; in assay [4], 82% (active). Moreover, the inhibition is 23% in assay [2] and -9% in assay [3]. The outcome in assay [5], in assay [6], in assay [7] and in assay [8] was inactive.
For the compound `c1cc(CN2CCN(CCN3CCOCC3)CC2)cc(-c2csc(-c3nc4ccccc4[nH]3)c2)c1`, the growth inhibition in assay [1] was 99% (active); in assay [4], 100% (active). Moreover, the inhibition in assay [2] is 27%; in assay [3] it was -8%. For the same compound, the outcome in assay [5], in assay [6], in assay [7] and in assay [8] was inactive.
Regarding `CN1CCN(c2ccc(-c3cccc(NC(=O)c4cccc(Cl)c4)c3)nn2)CC1`, the figures for the growth inhibition in assay [1] and in assay [4] were 37% and 94% (active), respectively. Also, the inhibition in assay [2] is 5%; in assay [3] it was -2%. Besides, the result in assay [5], in assay [6], in assay [7] and in assay [8] was inactive.
For `O=C(Nc1cc(Cl)cc(Cl)c1)Nc1ccnc2ccccc12`, the growth inhibition was 65% (active) in assay [1] and 96% (active) in assay [4]. Also, the inhibition was 15% in assay [2] and -2% in assay [3]. Besides, the result in assay [5], in assay [6], in assay [7] and in assay [8] was inactive.
